SMILES strings stand for the structures. The panel holds about 79,000 compounds, 15% with a hit somewhere; the sample as a whole holds those more often. Values without a mark were called inactive. Cut-off read from the data, not from the text of the source: active = growth inhibition above about 70%; inactive = the rest.

The first assay is described as follows: NCI Yeast Anticancer Drug Screen. Data for the bub3 strain (AID 167). The note with it: S. cerevisiae bub3 mutant strain, at 50.0 µM, stronger effect = higher value. Put shortly:
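Growth of a checkpoint-deficient yeast mutant is measured after compound exposure. Values represent inhibition relative to vehicle.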
On to `[N-]=[N+]=NC1(Cc2ccccc2)C(=O)Nc2ccccc2C1=O` (stereo not given), for which the growth inhibition is -5.65%.

Regarding `CCc1ccccc1NC(=O)CCl`, the growth inhibition is -3.1%.

On to `O=S1(=O)c2ccccc2NC(c2ccc3ccccc3c2)CC1c1ccccc1F` (stereo not given), for which the growth inhibition was -18.4%.

Consider `C/C(=N\N=C(/C)c1cccc2ccccc12)c1cccc2ccccc12`, for which the growth inhibition is -17.7%.

On to `C=CCC[P+](c1ccccc1)(c1ccccc1)c1ccccc1`, for which the growth inhibition is 9.1%.

In the case of `CCOC(=O)/C(C#N)=C\N(C)C`, the growth inhibition was 9.65%.

Regarding `Cc1cccc(OCC(O)CN(Cc2ccsc2)c2ccccn2)c1` (stereo not given), the growth inhibition was 14.9%.

Take `COc1ccc(C(=O)C(c2ccc(OC)cc2)C2(O)C(=O)Nc3ccc([N+](=O)[O-])cc32)cc1` (stereo not given): the growth inhibition was 5.65%.

On to `CC12CCC(C1)C(C)(C)/C2=N\O` (stereo not given), for which the growth inhibition was 0.05%.

As to `COC(=O)C1C(=O)CC2CCCCC21` (stereo not given), the growth inhibition is -22.3%.

Take `CCSC1OC(C(COC(C)=O)OC(C)=O)C(OC(C)=O)C1NC(=O)OCc1ccccc1` (stereo not given): the growth inhibition was 1%.

As for `O=C(O)/C=C/C=C/c1ccc(Cl)cc1`, the growth inhibition is 10.4%.

For `COC1(C)CNCC(C)(C)NC(=O)C(C)(OC)CNCC(C)(C)NC1=O` (stereo not given), the growth inhibition is -32.5%.

Regarding `[N-]=[N+]=CC(=O)C1OC1c1ccc(Br)cc1` (stereo not given), the growth inhibition is -0.25%.

Consider `CCOC(CSc1cc(C)c2ccccc2n1)OCC`, for which the growth inhibition is 0.2%.

As for `NNC(=O)C(=O)N/N=C1/CCCC1C(=O)CCC(=O)Nc1ccc(Cl)cc1` (stereo not given), the growth inhibition was 0.3%.

For `C/C(=N/O)C1c2ccccc2Cc2ccccc21`, the growth inhibition is -1.8%.

Consider `Cc1cc(=O)c2cc(Br)cc(Br)c2[nH]1`, for which the growth inhibition was 9.85%.

Consider `N#CCCN(Cc1ccccc1)CN1C(=O)c2ccccc2C1=O`, for which the growth inhibition is 6.4%.

Take `CNCCCCCNC`: the growth inhibition was -0.2%.

On to `O=C1c2ccccc2C(=O)c2c1oc1c2ccc2ccccc21`, for which the growth inhibition was -5.25%.

With `CCC1(C)CC(=O)N(C/C=C(\C)CCC(=O)O)C(=O)C1`, the growth inhibition is 7%.

Regarding `O=c1[nH]ncc2ccc([N+](=O)[O-])cc12`, the growth inhibition is -2.3%.

Regarding `O=C(O)c1ccccc1P(=O)(O)c1ccccc1`, the growth inhibition was -6.85%.

In the case of `CC(CO)(CO)N1C(=O)c2cccc3cc([N+](=O)[O-])cc(c23)C1=O`, the growth inhibition is 35.2%.

With `CCCCC(CC)CSCCOC(C)OCCSCC(CC)CCCC` (stereo not given), the growth inhibition is 6.6%.

In the case of `CC(C)CCC[C@@H](C)[C@H]1CC[C@H]2[C@@H]3CC=C4C[C@@H](OC(=O)c5cccc6c(=O)c7ccccc7[nH]c56)CC[C@]4(C)[C@H]3CC[C@]12C`, the growth inhibition was -3.8%.

In the case of `[Mn+2].[NH-]CC(=O)NC(Cc1ccccc1)C(=O)O.[NH-]CC(=O)NC(Cc1ccccc1)C(=O)O` (stereo not given), the growth inhibition is 4.05%.

As for `O=C(C/C(=N\NC(=O)C[n+]1ccccc1)C(=O)Nc1nc2ccc([N+](=O)[O-])cc2s1)CC(c1ccccc1)c1c(O)c2ccccc2oc1=O` (stereo not given), the growth inhibition is 7.3%.

`C1CCC(C2CCCC[N-]2)[N-]C1.C1CCC(C2CCCC[N-]2)[N-]C1.O=C(O)C(=O)O.[Ru+4]` (stereo not given): the growth inhibition was -3.25%.

For the compound `COc1cccc(/S(C)=N/S(=O)(=O)c2ccc(C)cc2)c1` (stereo not given), the growth inhibition is -8.65%.

Turning to `N#CCc1nc(-c2cc3ccccc3oc2=O)cs1`, the growth inhibition is 0.75%.

In the case of `CC(=O)C1CC=C(C)CC1` (stereo not given), the growth inhibition was -2.85%.

In the case of `CCS(=O)(=O)C(S(C)(=O)=O)S(=O)(=O)C(C)C` (stereo not given), the growth inhibition was 26.8%.

Regarding `CCC(C)C(=O)/C=C/c1ccccc1` (stereo not given), the growth inhibition was 21.3%.

As for `O=C1CCCCC1C(O)(C(F)(F)F)C(F)(F)Cl` (stereo not given), the growth inhibition was -30.2%.

In the case of `O=C(O)c1ccc(-c2nn[nH]n2)cc1`, the growth inhibition was -18.9%.

For `Cc1c(C(=O)CC(=O)C(=O)NC2C3CC4CC(C3)CC2C4)[n+](=O)c2ccccc2n1[O-]` (stereo not given), the growth inhibition was -9.8%.

As to `Cc1nc(N)nc(C)c1N=Nc1ccc(Cl)cc1Cl`, the growth inhibition is -5.25%.

`c1ccc(C2=NC3CCCCC3S2)cc1` (stereo not given): the growth inhibition is -5.55%.

The nature of the next assay: NCI Yeast Anticancer Drug Screen. Data for the mlh1 rad18 strain (AID 175). Particulars: S. cerevisiae mlh1 rad18 strain growth inhibition; at 50.0 µM; stronger effect = higher value. A digest of the protocol:
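Compound-treated yeast growth, normalised to vehicle controls. Strain bears defined DNA repair mutations.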
On to `[N-]=[N+]=NC1(Cc2ccccc2)C(=O)Nc2ccccc2C1=O` (stereo not given), for which the growth inhibition was -16%.

As to `CCc1ccccc1NC(=O)CCl`, the growth inhibition is 2.75%.

Turning to `O=S1(=O)c2ccccc2NC(c2ccc3ccccc3c2)CC1c1ccccc1F` (stereo not given), the growth inhibition is -14.2%.

As to `C/C(=N\N=C(/C)c1cccc2ccccc12)c1cccc2ccccc12`, the growth inhibition is -36.2%.

`C=CCC[P+](c1ccccc1)(c1ccccc1)c1ccccc1`: the growth inhibition was 8.75%.

With `CCOC(=O)/C(C#N)=C\N(C)C`, the growth inhibition was 13.5%.

Take `Cc1cccc(OCC(O)CN(Cc2ccsc2)c2ccccn2)c1` (stereo not given): the growth inhibition was 8.2%.

Consider `COc1ccc(C(=O)C(c2ccc(OC)cc2)C2(O)C(=O)Nc3ccc([N+](=O)[O-])cc32)cc1` (stereo not given), for which the growth inhibition is 1.4%.

Take `CC12CCC(C1)C(C)(C)/C2=N\O` (stereo not given): the growth inhibition was 2.65%.

On to `COC(=O)C1C(=O)CC2CCCCC21` (stereo not given), for which the growth inhibition was 16.8%.

`CCSC1OC(C(COC(C)=O)OC(C)=O)C(OC(C)=O)C1NC(=O)OCc1ccccc1` (stereo not given): the growth inhibition is -18.1%.

For `O=C(O)/C=C/C=C/c1ccc(Cl)cc1`, the growth inhibition is -1.95%.

Consider `COC1(C)CNCC(C)(C)NC(=O)C(C)(OC)CNCC(C)(C)NC1=O` (stereo not given), for which the growth inhibition was -19.6%.

Regarding `[N-]=[N+]=CC(=O)C1OC1c1ccc(Br)cc1` (stereo not given), the growth inhibition is 33.1%.

For the compound `CCOC(CSc1cc(C)c2ccccc2n1)OCC`, the growth inhibition was -15.2%.

Turning to `NNC(=O)C(=O)N/N=C1/CCCC1C(=O)CCC(=O)Nc1ccc(Cl)cc1` (stereo not given), the growth inhibition was -6.9%.

Take `C/C(=N/O)C1c2ccccc2Cc2ccccc21`: the growth inhibition was -22.5%.

Consider `Cc1cc(=O)c2cc(Br)cc(Br)c2[nH]1`, for which the growth inhibition was 12%.

As for `N#CCCN(Cc1ccccc1)CN1C(=O)c2ccccc2C1=O`, the growth inhibition was -10.3%.

In the case of `CNCCCCCNC`, the growth inhibition is 19.2%.

`O=C1c2ccccc2C(=O)c2c1oc1c2ccc2ccccc21`: the growth inhibition was 8.5%.

Take `CCC1(C)CC(=O)N(C/C=C(\C)CCC(=O)O)C(=O)C1`: the growth inhibition is -7.45%.

On to `O=c1[nH]ncc2ccc([N+](=O)[O-])cc12`, for which the growth inhibition was -6.8%.

For the compound `O=C(O)c1ccccc1P(=O)(O)c1ccccc1`, the growth inhibition was -31.2%.

Turning to `CC(CO)(CO)N1C(=O)c2cccc3cc([N+](=O)[O-])cc(c23)C1=O`, the growth inhibition was 14.3%.

As to `CCCCC(CC)CSCCOC(C)OCCSCC(CC)CCCC` (stereo not given), the growth inhibition is 27.9%.

As to `CC(C)CCC[C@@H](C)[C@H]1CC[C@H]2[C@@H]3CC=C4C[C@@H](OC(=O)c5cccc6c(=O)c7ccccc7[nH]c56)CC[C@]4(C)[C@H]3CC[C@]12C`, the growth inhibition was -28.9%.

Regarding `[Mn+2].[NH-]CC(=O)NC(Cc1ccccc1)C(=O)O.[NH-]CC(=O)NC(Cc1ccccc1)C(=O)O` (stereo not given), the growth inhibition is -8%.

For `O=C(C/C(=N\NC(=O)C[n+]1ccccc1)C(=O)Nc1nc2ccc([N+](=O)[O-])cc2s1)CC(c1ccccc1)c1c(O)c2ccccc2oc1=O` (stereo not given), the growth inhibition is -4.85%.

Turning to `C1CCC(C2CCCC[N-]2)[N-]C1.C1CCC(C2CCCC[N-]2)[N-]C1.O=C(O)C(=O)O.[Ru+4]` (stereo not given), the growth inhibition was 7.9%.

With `COc1cccc(/S(C)=N/S(=O)(=O)c2ccc(C)cc2)c1` (stereo not given), the growth inhibition is 8.5%.

For `N#CCc1nc(-c2cc3ccccc3oc2=O)cs1`, the growth inhibition is -57%.

Regarding `CC(=O)C1CC=C(C)CC1` (stereo not given), the growth inhibition was 2.6%.

Take `CCS(=O)(=O)C(S(C)(=O)=O)S(=O)(=O)C(C)C` (stereo not given): the growth inhibition was 14%.

As for `CCC(C)C(=O)/C=C/c1ccccc1` (stereo not given), the growth inhibition is -12.1%.

As to `O=C1CCCCC1C(O)(C(F)(F)F)C(F)(F)Cl` (stereo not given), the growth inhibition was -20.1%.

In the case of `O=C(O)c1ccc(-c2nn[nH]n2)cc1`, the growth inhibition is -15.2%.

For the compound `Cc1c(C(=O)CC(=O)C(=O)NC2C3CC4CC(C3)CC2C4)[n+](=O)c2ccccc2n1[O-]` (stereo not given), the growth inhibition is -20.4%.

In the case of `Cc1nc(N)nc(C)c1N=Nc1ccc(Cl)cc1Cl`, the growth inhibition was 9.6%.

In the case of `c1ccc(C2=NC3CCCCC3S2)cc1` (stereo not given), the growth inhibition is -2.75%.
